In the library only some 4.3% were active in any assay of this set; here they are far more common.
GLP1R inv ag: GLP-1 receptor (human) inverse agonism; HEK293 GLP-1R CRE-luciferase, luminescence, 24 h; GLP-1R form is constitutively active; AID 624417; hit rate 1.6% among 410,000; Potency, µM (titrated, usually from 38.3 µM), usual class: inhibitors; P43220; also: nearly all actives have a fitted effect of over 55% in size
Target sequence (P43220 whole entry, looked up): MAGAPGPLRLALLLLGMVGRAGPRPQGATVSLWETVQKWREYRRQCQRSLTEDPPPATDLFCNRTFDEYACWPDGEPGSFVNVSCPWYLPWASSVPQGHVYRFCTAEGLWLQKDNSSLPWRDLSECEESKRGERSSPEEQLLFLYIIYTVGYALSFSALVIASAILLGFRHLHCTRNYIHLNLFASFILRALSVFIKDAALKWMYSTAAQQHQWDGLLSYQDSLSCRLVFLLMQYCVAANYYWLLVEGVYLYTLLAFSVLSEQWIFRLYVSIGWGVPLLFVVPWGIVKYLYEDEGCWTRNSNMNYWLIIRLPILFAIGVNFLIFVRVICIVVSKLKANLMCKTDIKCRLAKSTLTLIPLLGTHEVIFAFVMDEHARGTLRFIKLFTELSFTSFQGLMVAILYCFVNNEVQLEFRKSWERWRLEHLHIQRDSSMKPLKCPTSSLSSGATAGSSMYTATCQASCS
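Inverse agonists were sought by their lowering of basal cAMP reporter luciferase output in HEK293 cells stably carrying constitutively active human GLP-1R, after 24 h compound treatment.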
DRD3 agonist: activates the human D3 dopamine receptor. P35462. D3R DiscoveRx beta-arrestin cells, luminescence, 90 min. max activation, %. hit rate 0.58% among 410,000; in the data active = max activation above about 30%
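Agonist-mode cell screen: cells plated at 1500/well and incubated overnight at 37 °C, then exposed to library compounds for 90 min at 37 °C. Detection reagent was added for 30–60 min at room temperature, and luminescence was read.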
GLP1R ag: agonists of human GLP-1 receptor; P43220; HEK293 GLP-1R CRE-luciferase, luminescence, 4-6 h; cells express a hypersensitive GLP-1R form; Potency, µM (doses to about 45.6 µM), usual class: activators; hit rate 0.007% among 380,000
DRD3 antagonist: blocks the human D3 dopamine receptor; P35462; D3R cells, DiscoveRx beta-arrestin luminescence, antagonist mode; stronger effect = lower value; max response, negative = inhibition, %; hit rate 2.5% among 360,000; AID 652054; in the data active = max response below about -50%; inconclusive = no clear call, values can overlap the other calls
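Cells expressing the human receptor were seeded at 1500 cells/well, incubated overnight at 37 degrees C in 5% CO2, then exposed to library compounds with dopamine controls for 90 minutes at 37 degrees C before luminescent detection.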
A number is an active result; . = inactive; ? = inconclusive; / = not tested or not shown; [ ] = remark or other dose. Unless noted, calls follow the shape of the dose curve; as a rule, active = well fitted curve in the direction sought with a large enough effect; inconclusive = small, poorly fitted or top-dose-only effect, or another doubt; inactive = no such curve, though single readings can be large; an effect the other way counts as inactive or inconclusive.

SMILES	GLP1R inv ag	DRD3 agonist	GLP1R ag	DRD3 antagonist
CCCc1nnc(NC(=O)c2cc(=O)c3cc(Cl)ccc3o2)s1	.	.	/	/
C/C(=N\NC(=O)CN1CCCCC1)c1ccccc1O	?	.	.	.
OC(COCc1ccccc1)CN1CCN(c2ccccc2F)CC1 (stereo not given)	.	51	.	.
Cc1ncsc1CCSc1nc2ccccc2c(=O)n1C	.	.	11µM	.
O=C(CN1CCN(S(=O)(=O)c2ccccc2)CC1)Nc1cccc(C(F)(F)F)c1	4.47µM	.	.	.
Cn1nnnc1SCC1=C(C(=O)O)N2C(=O)[C@@H](NC(=O)[C@H](OC=O)c3ccccc3)[C@H]2SC1	/	.	.	/
Cc1cc(NC(=O)c2cc([N+](=O)[O-])ccc2Cl)no1	?	.	.	.
Cc1cccc(NC(=O)/C=C/c2ccc([N+](=O)[O-])s2)c1	?	.	.	?
Cc1ccc(CNC(=O)Cn2c(=O)ccc3cc(S(=O)(=O)N4CCC(C)CC4)ccc32)cc1	.	.	.	/
CCc1nc(-c2cc(S(=O)(=O)N3CCN(c4ccccc4)CC3)ccc2OC)no1	.	.	/	/
COc1ccc(-c2cc(-n3c(C(F)(F)F)nc4ccccc43)n(CCC#N)n2)cc1	10µM	.	.	?
CC1CCN(C(=O)COC(=O)c2n[nH]c3ccccc23)CC1	?	.	.	-53.5
Cc1cc(Br)ccc1NC(=O)CN1C(=O)C2C3CC(c4ccccc4)C(C3)C2C1=O (stereo not given)	10µM	.	.	.
CCC1=C2CC[C@H]3C(=O)N(C)C(=O)[C@H]3[C@H]2[C@@]2(Cc3ccccc3)C(=NCCOC)OC(=O)N2C1=O	.	38	.	.
COc1cc(OC)cc(C(=O)N2CCC(N3CCN(c4ccccc4OC)CC3)CC2)c1	?	.	.	-52.5
O=[N+]([O-])c1ccc(N=Nc2ccc(O)c3ccccc23)cc1	?	.	.	-71.3
Cn1cc(C(=O)N/N=C/c2c(O)ccc3ccccc23)ccc1=O	3.16µM	.	.	.
COc1ccc(-c2cc(C3CCN(c4cc(Cl)nc(N)n4)CC3)[nH]n2)cc1	.	37	.	.
Cc1cc(C(=O)NCCN2CCN(c3cccc(Cl)c3)CC2)n(-c2ccccc2)n1	6.3µM	.	.	?
COc1ccccc1/C=C/CN1CCCC(CO)(CCc2ccccc2)C1 (stereo not given)	?	.	.	-95.6
CN(CCCNC(=O)C1CCC(CNS(=O)(=O)c2ccccc2)CC1)Cc1ccccc1 (stereo not given)	3.5µM	.	.	.
COc1ccc(/C=C(\C#N)C(=O)NC(C)c2ccccc2)cc1O (stereo not given)	?	.	.	.
O=C(NCc1ccncc1)c1nc(-c2ccc(C(F)(F)F)cc2)no1	.	.	.	.
Cc1ccc(CC(=O)NCc2nc(-c3cccc(C)c3)no2)cc1	.	.	/	/
CCC(CCCO)CCC[C@H](C)CCC1OCCO1 (stereo not given in full)	8.91µM	.	.	?
SMILES	GLP1R inv ag	DRD3 agonist	GLP1R ag	DRD3 antagonist
O=C(CN1CCN(c2ccc(O)cc2)CC1)Nc1ccc(S(=O)(=O)N2CCCC2)cc1	?	98	.	.
COc1ccccc1CNC(=O)C1(C)CCN1C(=O)C1(c2ccccc2)CC1 (stereo not given)	?	.	.	-58
CCC(C)(C)C1CCc2[nH]nc(C(=O)NC3CCCC3)c2C1 (stereo not given)	?	.	.	.
O=C(CNC1CCN(Cc2ccccc2)CC1)Nc1ccc(S(=O)(=O)N2CCCCC2)cc1	.	.	.	-82
CCN(CC)CCNC(=O)C1c2ccccc2C(=O)N(CCOC)C1c1ccc(F)cc1 (stereo not given)	.	.	.	-62
CCC1Oc2ccccc2N(CC(=O)NCCCN2CCN(Cc3ccccc3)CC2)C1=O (stereo not given)	.	.	.	?
CC1CCN(CCCC(=O)c2ccc(F)cc2)CC1	/	.	.	/
Cc1cc(OC(C)C(=O)N(Cc2ccco2)Cc2ccccc2F)cc(C)c1Cl (stereo not given)	?	.	/	/
S=C(c1ccc(Br)cc1)N1CCN(Cc2ccccc2)CC1	.	.	.	-77.6
COc1cccc(NC(=O)Cc2csc(NC(=O)Nc3ccccc3OC)n2)c1	10µM	.	.	.
COc1ccccc1CN1CCc2c([nH]c3ccccc23)C1	?	.	.	-90.3
CCCNC(=O)C1CCC(Cn2c(=O)c3sccc3n(CC(=O)N3CCCC3)c2=O)CC1 (stereo not given)	.	.	/	/
N#CC(C#N)=C1C=CC=CN1/C(=C\c1ccccc1)C(=O)c1cccs1	.	.	.	.
COC(=O)[C@@]12C[C@@H](CC(=O)NCc3cccs3)C(=O)N(Cc3cccc4ccccc34)C1=CCC(C)(C)C2	11µM	.	/	.
O=C(O)CNC(=O)CNC(=O)CNC(=O)CSC(=O)c1ccccc1	/	.	.	/
O=C(NC1CCCCC1)c1[nH]c(C(F)(F)F)nc1-c1ccccc1	.	.	.	.
CN1CCN(CCC(=O)N/N=C/c2cc([N+](=O)[O-])ccc2O)CC1	.	.	.	-79
CCCCCNCc1cccc(Br)c1	.	.	.	-63
COCCn1c(C)cc(C(=O)CSc2n[nH]c(N)n2)c1C	.	.	.	.
O=C(NCCc1nc2ccccc2n1Cc1ccccc1)c1ccco1	.	.	/	/
Cc1cc(=O)[nH]c(SCC(=O)N2CCC(Cc3ccccc3)CC2)n1	.	.	.	.
CCOC(=O)c1c(NC(=O)COc2ccc(OC)cc2)sc(C(=O)N(CC)CC)c1C	7.9µM	.	/	/
CCn1c(CSCc2ccc(F)cc2)nnc1SCC(=O)N1CCN(c2ccccc2)CC1	?	.	.	.
COc1ccc(S(=O)(=O)N(CCc2ccccc2)CC(=O)Nc2cc(C)cc(C)c2)cc1OC	?	.	/	/
Cc1ccc(S(=O)(=O)N(C)c2ccc(OCC(=O)NCC3(N(C)C)CCCCC3)cc2)cc1	11µM	.	.	.
SMILES	GLP1R inv ag	DRD3 agonist	GLP1R ag	DRD3 antagonist
CC1CC(C)CN(S(=O)(=O)N2CCCC(C(=O)NCc3ccccc3Cl)C2)C1 (stereo not given)	?	.	.	.
C=CCC(CC=C)(CNC(=O)C(=O)Nc1cc(C)ccc1OC)c1ccc(OC)c(OC)c1	.	.	/	/
COc1ccccc1CNC(=O)C12CC3CC(CC(C3)C1)C2	11µM	.	.	.
COc1cc(/C=C2\SC(=S)N(N(C)c3ccccc3)C2=O)ccc1O	.	.	.	.
COc1ccc(NC(=O)c2oc3ccccc3c2NC(=O)c2ccco2)c(OC)c1	.	48.6	.	.
CCOc1ccc(NC(=O)c2ccc(F)c(S(=O)(=O)N(Cc3ccc(C(=O)OC)cc3)Cc3ccc(OC)c(OC)c3)c2)cc1	.	.	/	/
O=C(CCC(=O)N1CCN(c2ccc(Cl)c(Cl)c2)CC1)c1ccccc1	11µM	.	.	.
COc1ccc(-n2c(CCc3ccccc3)n[nH]c2=S)cc1	?	.	.	.
Cc1cccc(C(=O)NC(=S)Nc2ccc(Cc3ccncc3)cc2)c1	?	.	.	-78
CCN(CC)CCCNC(=O)c1sc2nc(-c3ccc(F)cc3)cn2c1C	.	.	.	-62
CCOc1ccc(CC(=O)NCc2ccc3c(c2)CCN3C(=O)c2ccccc2)cc1OCC	.	.	/	/
COc1ccc(-c2cc(N)n(S(=O)(=O)c3c(F)c(F)c(F)c(F)c3F)n2)cc1OC	?	.	.	-56.3

Screens deposited in PubChem by National Center for Advancing Translational Sciences (NCATS).
